Screening results as filed in PubChem BioAssay.
G9a inh – G9a (human) methyltransferase inhibition; G9a H3K9 monomethylation, AlphaScreen, 2 h; Q96KQ7; AID 504332; 350,000 tested, 8.8% active; Potency, µM (highest dose often 102 µM), without a hit: top-dose activity, negative = inhibition, actives largely listed as inhibitors; note: % is set by controls: 0 for no effect and ±100 for the full control effect; nearly all actives have a fitted effect of over 75% in size
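G9a (20 nM) preincubated 15 min RT with compounds, then 500 nM biotinylated H3K9 peptide and 20 uM SAM added; 2 h RT reaction. Monomethyl-H3K9 product detected by AlphaScreen with anti-H3K9me1 antibody, streptavidin donor and anti-rabbit IgG acceptor beads.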
Sfp inh – Sfp phosphopantetheinyl transferase inhibition; Biochemical Sfp PPTase activity, qHTS; Q9F4F7; AID 1490; Potency, µM, for the others: largest response in the series, negative = inhibition, hits mostly inhibitors; 310,000 tested, 3.5% active;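 note: the enzyme is Sfp with the accession as filed and its product quenches rhodamine fluorescence; 0% = enzyme reaction without inhibitor and -100% = no enzyme wells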
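Compounds were incubated with enzyme (final 15 nM) for 15 min at room temperature before substrate addition started the reaction. Fluorescence at 525 nm excitation, 598 nm emission was recorded immediately and after 30 minutes.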
L3MBTL1 inh – inhibitors of human L3MBTL1; Q9Y468; Potency, µM (doses to about 57.1 µM), for the others: top-dose activity, negative = inhibition, usual class: inhibitors; AlphaScreen L3MBTL1–H3K9me1 peptide binding; 230,000 tested, 0.66% active; note: % is set by controls: 0 for no effect and ±100 for the full control effect; nearly all actives have a fitted effect of over 60% in size
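AlphaScreen proximity signal between nickel-chelate acceptor and streptavidin donor beads (final 10 ug/mL) reports binding of 50 nM L3MBTL1 to 75 nM biotin-H3 K9me1 peptide; complex incubated with compounds 30 min at room temperature; cefsulodin titration as control.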
BAZ2B inh – BAZ2B (human) inhibition; Q9UIF8; AlphaScreen BAZ2B-H3K14Ac peptide displacement; Potency, µM (doses to about 114 µM), inactives show at the highest dose activity change, negative = inhibition, actives largely listed as inhibitors; 360,000 tested, 4.4% active; note: % is set by controls: 0 for no effect and ±100 for the full control effect; nearly all actives have a fitted effect of over 60% in size
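Compounds, titrated to a top concentration of 110 uM, were incubated 30 min at room temperature with preformed BAZ2B/acetyl-K14 H3 peptide complex (50 nM each). Proximity signal was measured by AlphaScreen after 20 min with beads.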
HP1b binding inh – inhibitors of HP1-beta chromodomain binding to methylated histone tails; AlphaScreen HP1-beta / biotin-H3K9me3 peptide binding; Potency, µM (top dose mostly 114 µM), without a hit: at the highest dose activity change, negative = inhibition, most hits filed as inhibitors; 390,000 tested, 0.56% active; AID 540317; note: nearly all actives have a fitted effect of over 70% in size
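HP1-beta protein (50 nM final) preincubated 30 min at room temperature with biotinylated H3(1-18)K9me3 peptide (50 nM) in PBS pH 7.4, 0.01% Tween-20, then compound added for 30 min. AlphaScreen streptavidin donor/nickel chelate acceptor beads (10 ug/mL final), 30 min dark, luminescence read.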
JMJD2A Tudor inh – inhibitors of human JMJD2A Tudor domain; AlphaScreen JMJD2A-Tudor / H3K4me3 peptide binding; Potency, µM (series often up to 114 µM), without a hit: at the top dose activity change, negative = inhibition, hits mostly inhibitors; 390,000 tested, 4.4% active; note: % is set by controls: 0 for no effect and ±100 for the full control effect; nearly all actives have a fitted effect of over 50% in size
* hit, by the source's call; ? = inconclusive; . = no result given; ! = not active in a repeat; [ ] = another dose, or the depositor's remark. Most compounds without a hit are left out; they make up all but 12% or so of the library. Calls come from the whole dose curve; as a rule, active = well fitted curve in the direction sought with a large enough effect; inconclusive = small, poorly fitted or top-dose-only effect, or another doubt; inactive = no such curve, though single readings can be large; an effect the other way counts as inactive or inconclusive. Potency is the fitted concentration of half-maximal effect.

SMILES	G9a inh	Sfp inh	L3MBTL1 inh	BAZ2B inh	HP1b binding inh	JMJD2A Tudor inh
COc1ccc(OC)c(-n2c(C)cc(/C=C3\C(=N)N4N=C(CC(=O)N5CCOCC5)SC4=NC3=O)c2C)c1	?	13.5%	.	-33.8%	30.8%	-23.0%
Brc1ccc2[nH]c3nc(SCCN4CCOCC4)nnc3c2c1	39.8µM*	3.7%	2.1%	-12.0%	6.4%	79.4µM*!
COc1ccc(CNC(=O)Cc2cccs2)cc1	.	-1.9%	.	-6.7%	25.4%	-2.4%
CCOc1ccc(CNC(=O)CCc2c(C)nn(-c3ccc(N4CCOCC4)nn3)c2C)cc1	-6.2%[59 µM]	.	.	-35.7%	33.9%	-4.7%
O=C(NNC(=S)NC(=O)c1ccccc1Cl)c1cccc([N+](=O)[O-])c1	35.5µM*	16.7%	.	3.4%	-0.7%	-14.6%
CN(CCOc1ccccc1)C(=O)c1cc(S(=O)(=O)N2CCCCC2)ccc1Cl	3.8%[0.501 µM]	.	-2.3%	5.6%	41.8%	5.4%
Cc1ccsc1C(=O)Nc1ccc(S(=O)(=O)N2CCOCC2)cc1	-6.2%[59 µM]	.	0.7%	8.2%	18.3%	1.4%
Cn1cccc1Cc1nnc(SCC(=O)NCc2ccc(F)cc2)n1-c1ccc(F)cc1	50.1µM*	-5.3%	-11.6%	?	15.8%	-28.9%
CN(C)c1ccc(NC(=S)NC23CC4CC(CC(C4)C2)C3)cc1	?	13.5%	.	-38.8%	?	?
COC(=O)c1ccccc1NC(=O)CN(c1ccc(C)cc1)S(C)(=O)=O	20.2%	8.5%	1.8%	6.8%	30.6%	-12.9%
COCCN(C(=O)CCSc1ccc(F)cc1)c1c(N)n(Cc2ccccc2)c(=O)[nH]c1=O	-3.6%[12.7 µM]	.	-5.3%	7.8%	28.9%	-3.5%
COCC(C)OC(=O)C(C#N)c1nc2ccccc2nc1N1CCN(Cc2ccccc2)CC1 (stereo not given)	44.7µM*	-18.8%	-2.6%	?	-7.2%	-19.2%
O=C(O)/C=C/C(=O)Nc1ccc(Cl)c(C(=O)O)c1	?	-1.7%	-28.3%	?	32.6%	-14.8%
O=S(=O)(NCCSCc1ccc(Cl)cc1Cl)c1ccc2c(c1)OCCO2	24.4%	1.5%	7.6%	1.4%	1.7%	79.4µM*
O=c1c2ccccc2oc2cc(C#Cc3ccccn3)ccc12	.	.	.	.	81.1%	-19.0%
CCCCOc1ccc(NC(=O)C(=O)NCCCn2ccnc2)cc1	-15.3%	1.6%	-0.5%	-36.3%	30.2%	-21.8%
Cc1cc(C(F)(F)F)nn1CC(=O)NNC(=S)Nc1ccc(F)cc1	-9.8%[12.7 µM]	1.3%	.	1.1%	32.3%	-9.7%
Cc1ccnc(SCC(=O)N2CCN(C(c3ccccc3)c3ccccc3)CC2)n1	44.7µM*	-6.6%	.	-2.0%	36.2%	-18.0%
O=C(c1ccc(Cl)cc1)n1nc(-c2ccccc2)nc1NCc1ccco1	34.5%[59 µM]	.	.	4.6%	53.6%	16.5%
CCN1C(=S)SC(=O)C1=C1C=C(C)N(CCOC)C(C)=C1	?	50.1µM*	2.8%	?	.	.
O=C(CN1C(=O)CSc2ccc(S(=O)(=O)N3CCCCC3)cc21)NCc1ccc(F)cc1Cl	?	.	.	21.1%	80.0%	-27.8%
CCc1ccc(NC(=O)CCc2c(C)n(C)c3cc(-c4ccccc4C)nn3c2=O)cc1	1.3%[59 µM]	.	.	2.3%	27.2%[57 µM]	1.6%
COc1cc(OC)c(N(C)C(=O)Nc2cn(CC(C)C)c(=O)c3ccccc23)cc1Cl	-6.0%[59 µM]	.	.	4.5%[57.1 µM]	17.1%	-12.6%
CC(C)OC(=O)c1cn(Cc2c(F)cccc2F)c2sc(-c3ccc(NC(=O)C(C)C)cc3)c(CN(C)Cc3ccccc3)c2c1=O	.	-3.8%	.	.	.	.
COc1ccc(NC(=S)NNC(=O)c2cccnc2)cc1OC	44.7µM*	-8.6%	3.9%	-14.5%	21.3%	-15.3%
SMILES	G9a inh	Sfp inh	L3MBTL1 inh	BAZ2B inh	HP1b binding inh	JMJD2A Tudor inh
Fc1ccc(-n2cc(-c3ccccc3)c3c(NC4CCCCC4)ncnc32)cc1	-5.6%[59 µM]	.	.	?	31.6%	-22.0%
Clc1ncnc2c1oc1ccccc12	19.9%[59 µM]	14.4%	3.0%	7.7%	58.1%	-2.3%
Cc1cccc(N2CCN(Cc3nc(-c4cccc(Oc5ccccc5)c4)oc3C)CC2)n1	39.8µM*	3.4%	?	?	?	44.7µM*
Cc1ccc(-n2c(Cc3cccc4ccccc34)n[nH]c2=S)c(C)c1	?	-1.4%	-6.2%[11.4 µM]	-34.9%	17.6%	-35.2%
O=C(Nc1ccccc1)c1ccc(N2CCN(c3ccccc3)CC2)c(S(=O)(=O)N2CCOCC2)c1	16.2%	2.3%	.	79.4µM*	19.3%	15.8%
CC1NC(=O)NC1CCCCCC(=O)Nc1ccc(F)cc1 (stereo not given)	?	8.9%	.	-1.4%	?	0.316µM*
O=C(OCc1ccccc1)c1cn(-c2ccccc2)nc1-c1ccncc1	58.3%	89.1µM*	-11.8%	1.6%	19.8%	11.6%
CCN(CC)Cc1c(C(=O)N/N=C/c2ccccn2)nnn1-c1nonc1N	?	-34.1%	.	11.2µM*	40.8%	?
C#CCN1C(=O)S/C(=C\c2ccc(-c3ccc(C(=O)O)cc3C)o2)C1=O	?	-29.8%	5.01µM*	50.1µM*	-27.3%	89.1µM*
Cc1ccccc1OCC(=O)N(Cc1ccc(N(C)C)cc1)C1CCS(=O)(=O)C1 (stereo not given)	31.6µM*	6.3%	-2.1%	-45.9%	-14.0%	?
Clc1ccc(-n2nnc(-c3nccs3)n2)cc1Cl	3.16µM*	39.8µM*	13.1%	-14.4%	-1.5%	15.8µM*
COc1ccc(/C=N/NC(=O)c2cccnc2)cc1CN1CCCc2ccccc21	?	-19.8%	.	39.8µM*	44.7µM*	35.5µM*
CCNC(=S)SCCOc1ccccc1C	101.9%[59 µM]	-3.4%	41.4%	136.3%	161.4%	43.7%
O=C(O)c1cc(-c2ccc(/C=c3\sc4nc5ccc(Br)cc5n4c3=O)o2)ccc1Cl	0.794µM*	56.2µM*	28.2µM*	17.8µM*	.	.
COC(=O)c1ccc(Oc2cc(C)nc(SC)n2)cc1	10.8%[59 µM]	9.6%	5.1%	4.3%	?	28.2µM*
CCOc1ncccc1C(=O)N1CCN(c2cc(Cl)ccc2C)CC1	7.5%	6.3%	.	-9.0%	-22.9%	50.1µM*
COc1ccc(-c2sc3cc(OC)c(OC)cc3c2C#CCO)cc1	.	.	?	.	24.2%	20µM*
Oc1ccccc1N1CCN(CC(O)COCc2ccccc2Cl)CC1 (stereo not given)	10µM*	-14.7%	-29.9%	50.1µM*	?	20µM*
CCC1=C(c2ccc(C)cc2)S(=O)(=O)N=C1N1CCC(C(=O)NCCc2cccc(OC)c2)CC1	6.0%[59 µM]	.	.	-3.1%	6.4%	-29.5%
Cc1ccc(-c2csc(NCCn3c(C(F)(F)F)nc4ccccc43)n2)cc1	?	7.1%	-7.1%	-31.0%	3.4%	-17.5%
Cc1ccc(S(=O)(=O)c2nc(-c3cccc(C)c3)oc2N2CCCCC2)cc1	?	.	.	-30.7%	7.9%	-20.3%
Cc1ccc(S(=O)(=O)Nc2c(O)c3ccccc3oc2=O)cc1	28.2µM*	0.2%	.	-3.3%	46.3%	-13.8%
Cc1cc(=O)oc2cc(OCC(=O)NC3(C#N)CCCCC3)c(Cl)cc12	-28.8%	.	5.6%	4.8%	26.5%	5.8%
